SENP8 block-1 – blocks human SENP8 cleavage of Nedd8 substrate. Q96LD8. recombinant SENP8, Nedd8 substrate fluorescence. inhibition, % at 20 µM. 360,000 compounds, 0.64% hits. AID 602440; in the data active = inhibition mostly above about 40%, no sharp cut-off; inactive = mostly below about 27%
Target sequence (Q96LD8 whole entry, looked up): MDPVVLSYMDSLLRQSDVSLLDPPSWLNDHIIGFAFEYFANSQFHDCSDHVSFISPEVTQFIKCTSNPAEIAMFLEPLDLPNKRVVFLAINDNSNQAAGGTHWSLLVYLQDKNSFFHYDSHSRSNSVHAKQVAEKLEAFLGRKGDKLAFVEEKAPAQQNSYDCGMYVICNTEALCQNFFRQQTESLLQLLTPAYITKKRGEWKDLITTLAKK
SENP6 block – blocks the human protease SENP6. Q9GZR1. Recombinant SENP6 catalytic domain, aminoluciferin luminescence. inhibition, % at 10 µM. 330,000 compounds, 1.8% hits. AID 2599;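 active = inhibition above about 50% at the single tested dose, limit read from the data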
SENP8 block-2 – blocks the human protease SENP8; Q96LD8; purified SENP8, Z-RLRGG-aminoluciferin cleavage, luminescence; inhibition, % at 10 µM; 330,000 compounds, 1.2% hits; AID 2540; in the data active = inhibition above about 50%
TRAIL sens C8 – caspase-8 TRAIL sensitization; NB7+C8 cells + TRAIL, ATPlite viability luminescence; inhibition (viability loss, TRAIL sensitization), % at 10 µM; 360,000 compounds, 1% hits;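 active = compounds causing at least 50% loss of cell viability in the single-dose screen, relative to plate controls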
PPC-1+TRAIL kill – PPC-1 cancer cell killing with TRAIL present. PPC-1 cells + TRAIL, ATPLite viability luminescence. cell killing (% activity), % at 4 µM or 5 µM. 220,000 compounds, 0.41% hits. AID 1443;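 active = cell killing above 50% in the first pass at 4 µM, then a duplicate retest at 5 µM averaging 50% or more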
SENP7 inh – inhibitors of human SENP7 protease; 330,000 compounds, 1.5% hits; recombinant SENP7, Z-RLRGG-aminoluciferin luminescence, 40 min; inhibition, % at 5 µM; Q9BQF6; AID 434973;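 active = inhibition above about 50% at the single test dose, limit read from the data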
PPC1 cytotox – kills PPC-1 cells. shares compounds with PPC-1+TRAIL kill. 1,200 compounds, 50% hits. AID 1447. cytotoxicity, % at 5 µM. PPC-1 viability, ATPlite luminescence, overnight;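 active = reconfirmed compounds whose average cytotoxicity reaches 50% or more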
SENP8 confirm – human SENP8 inhibition, confirmed; AID 488912; shares compounds with SENP7 inh; 6,200 compounds, 40% hits; Recombinant SENP8, Z-RLRGG-aminoluciferin luminescence, 60 min; inhibition, % at 12.5 µM;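 active = mean inhibition across replicates above about 50%, limit read from the data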
SENP6 conf – human SENP6 inhibition, confirmed. shares compounds with SENP7 inh. recombinant SENP6, Z-RLRGG-aminoluciferin luminescence. inhibition, % at 12.5 µM. 6,200 compounds, 58% hits. AID 488915
SENP7 confirm – confirmation of human SENP7 protease inhibitors. recombinant SENP7, Z-RLRGG-aminoluciferin luminescence, 40 min. shares compounds with SENP7 inh. 6,200 compounds, 69% hits. inhibition, % at 12.5 µM
Casp3 select – caspase-3 inhibition (SENP selectivity assay) | inhibition, % at 12.5 µM | AID 488918 | shares compounds with SENP7 inh | 6,200 compounds, 60% hits | purified caspase-3, Z-DEVD-aminoluciferin luminescence, 60 min;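 active = mean inhibition above about 50%, limit read from the data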
Target sequence (P42574 28-227 limits assumed): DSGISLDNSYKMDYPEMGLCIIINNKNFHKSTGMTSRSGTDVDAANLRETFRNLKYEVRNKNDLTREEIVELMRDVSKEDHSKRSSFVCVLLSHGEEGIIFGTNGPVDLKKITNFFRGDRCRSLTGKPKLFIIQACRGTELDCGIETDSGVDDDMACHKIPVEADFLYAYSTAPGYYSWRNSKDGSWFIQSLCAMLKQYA
Luc interf – counter-screen for SENP inhibitors: luminescence interference | 6,200 compounds, 39% hits | AID 488919 | inhibition, % at 12.5 µM | shares compounds with SENP7 inh | Pre-incubated SENP8/Z-RLRGG-aminoluciferin, luciferase luminescence interference;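 active = mean inhibition above about 50% when retested at one dose, limit read from the data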
Hits are given with their value. The list is not random: actives were taken first. Their share in the collection is about 3%.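 The calls were made as follows, unless noted: active = mean inhibition above about 50% in the one-dose retest (limit read from the data); inactive = the rest.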

Screening C/C(=N\NC(=O)c1n[nH]c2c1CCC2)c1ccco1 returned SENP8 block-1 inactive, SENP6 block 69, SENP8 block-2 55, TRAIL sens C8 64, PPC-1+TRAIL kill inactive, SENP7 inh 60, PPC1 cytotox inactive, SENP8 confirm inactive, SENP6 conf 68, SENP7 confirm 91, Casp3 select 91 and Luc interf 65.
Screening CCOC(=O)c1c(Nc2ccccc2N)cc(C)nc1C returned SENP8 block-1 inactive, SENP6 block inactive, SENP8 block-2 inactive, TRAIL sens C8 inactive, PPC-1+TRAIL kill inactive, SENP7 inh inactive and PPC1 cytotox inactive.
COc1cccc(-c2nnc(Nc3nc4c(F)cccc4s3)o2)c1 was read as SENP8 block-1 inactive, SENP6 block 90, SENP8 block-2 84, TRAIL sens C8 71, PPC-1+TRAIL kill inactive, SENP7 inh inactive, PPC1 cytotox inactive, SENP8 confirm inactive, SENP6 conf 84, SENP7 confirm inactive, Casp3 select 60 and Luc interf 50.
CC(=O)Nc1ccc(C(=O)COC(=O)C2CC2)c(F)c1 was read as SENP8 block-1 inactive, SENP6 block inactive, SENP8 block-2 inactive, TRAIL sens C8 inactive and SENP7 inh inactive.
For COc1cc(SC)ccc1C(=O)Nc1ccc(Br)cn1 the results were SENP8 block-1 inactive, SENP6 block 90, SENP8 block-2 82, TRAIL sens C8 86, PPC-1+TRAIL kill 88, SENP7 inh 90, PPC1 cytotox 88, SENP8 confirm 53, SENP6 conf 76, SENP7 confirm 80, Casp3 select 77 and Luc interf 50.
Screening COc1cccc(NC(=O)COC(=O)CCn2c(C)csc2=O)c1 returned SENP8 block-1 inactive, SENP6 block inactive, SENP8 block-2 inactive, TRAIL sens C8 inactive and SENP7 inh inactive.
For CCn1c(SC)nc2c(c1=O)SC(C)C2 (configuration not stated) the results were SENP8 block-1 inactive, SENP6 block inactive, SENP8 block-2 inactive, TRAIL sens C8 inactive, PPC-1+TRAIL kill inactive, SENP7 inh inactive and PPC1 cytotox inactive.
COc1ccc(OC(F)(F)F)cc1CC1(C)C(=O)Nc2ccc(-c3ccsc3)cc21 (configuration not stated) was read as SENP8 block-1 inactive and TRAIL sens C8 inactive.
Screening Cc1cccc(-n2ncc3c(N4CCOCC4)ncnc32)c1 returned SENP8 block-1 inactive, SENP6 block 71, SENP8 block-2 70, TRAIL sens C8 84, PPC-1+TRAIL kill 79, SENP7 inh 79, PPC1 cytotox 78, SENP8 confirm 78, SENP6 conf 76, SENP7 confirm 91, Casp3 select 86 and Luc interf 61.
`CCCCN(C(=O)c1cc2c(s1)CCCCC2)c1c(N)n(CC(C)C)c(=O)[nH]c1=O` gave SENP8 block-1 inactive, SENP6 block inactive, SENP8 block-2 inactive, TRAIL sens C8 inactive and SENP7 inh inactive.
Screening Brc1ccc(-c2nc(N/N=C/c3cccnc3)c3ccccc3n2)cc1 returned SENP8 block-1 inactive, SENP6 block 90, SENP8 block-2 85, TRAIL sens C8 91, PPC-1+TRAIL kill 88, SENP7 inh 90, PPC1 cytotox 87, SENP8 confirm inactive, SENP6 conf inactive, SENP7 confirm inactive, Casp3 select inactive and Luc interf inactive.
Cc1cccnc1NC(=O)CNC(=O)COc1ccccc1 was read as SENP8 block-1 inactive, SENP6 block inactive, SENP8 block-2 inactive, TRAIL sens C8 inactive and SENP7 inh inactive.

Screens from PubChem.
